Laboratory results reported in PubChem BioAssay (NCI).
The panel holds about 83,000 compounds, 20% with a hit somewhere; the sample as a whole holds those more often.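 Percent growth is the endpoint: 0 to 100 indicates growth inhibition (40 means 60% inhibition), 0 means no net growth, and negative values indicate cell death.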 Activity calls are given as the source filed them. Rule for the calls: active = growth percent below 10; inactive = the rest.

Assays:
Test in all cases: NCI-60 one-dose screen, 48 h (100 = growth as untreated, 0 = no growth, -100 = all killed)
Conditions in all cases: 10 µM unless noted
NCI-H23 lung = tested on: NCI-H23 lung
NCI-H226 lung = tested on: NCI-H226 lung
NCI-H322M lung = tested on: NCI-H322M lung
HOP-62 NSCLC = tested on: HOP-62 NSCLC
NCI-H460 lung = tested on: NCI-H460 lung
HOP-92 NSCLC = tested on: HOP-92 NSCLC
NCI-H522 lung = tested on: NCI-H522 lung
A549/ATCC NSCLC = tested on: A549/ATCC NSCLC
786-0 renal = tested on: 786-0 renal
COLO 205 colon = tested on: COLO 205 colon

Compound	growth (NCI-H23 lung)	growth (NCI-H226 lung)	growth (NCI-H322M lung)	growth (HOP-62 NSCLC)	growth (NCI-H460 lung)	growth (HOP-92 NSCLC)	growth (NCI-H522 lung)	growth (A549/ATCC NSCLC)	growth (786-0 renal)	growth (COLO 205 colon)
NC(CO)(CO)c1ccccc1	99.1% (inactive)	96.6% (inactive)	101% (inactive)	100% (inactive)	99.1% (inactive)	88.1% (inactive)	95.3% (inactive)	100% (inactive)	106% (inactive)	103% (inactive)
Nc1ccc2ccccc2c1-c1c(N)ccc2ccccc12	41.6% (inactive)	73.5% (inactive)	39.7% (inactive)	43% (inactive)	20.2% (inactive)	52.9% (inactive)	37.1% (inactive)	19.9% (inactive)	49.3% (inactive)	5.44% (active)
CCOC(=O)C(CCC#N)(CCC#N)C(=O)OCC	96.6% (inactive)	98.4% (inactive)	113% (inactive)	102% (inactive)	103% (inactive)	84% (inactive)	117% (inactive)	102% (inactive)	98.4% (inactive)	102% (inactive)
CC1(C)C2CCC1(C)C1(C2)OCCS1 (stereo not given)	95.6% (inactive)	92.7% (inactive)	99.6% (inactive)	101% (inactive)	106% (inactive)	102% (inactive)	102% (inactive)	99% (inactive)	97.4% (inactive)	118% (inactive)
CC(CO)(CO)C(=O)O	110% (inactive)	96.8% (inactive)	99.3% (inactive)	95.7% (inactive)	105% (inactive)	86.3% (inactive)	101% (inactive)	102% (inactive)	105% (inactive)	109% (inactive)
C1C[S+]2CC[S+]1CC2	97.9% (inactive)	98.3% (inactive)	111% (inactive)	104% (inactive)	101% (inactive)	111% (inactive)	98.5% (inactive)	98.9% (inactive)	111% (inactive)	116% (inactive)
COc1cc(CC#N)c([N+](=O)[O-])cc1OC	96% (inactive)	105% (inactive)	105% (inactive)	113% (inactive)	106% (inactive)	99.8% (inactive)	102% (inactive)	102% (inactive)	102% (inactive)	110% (inactive)
Nc1ncnc(Nc2ccc(C(F)(F)F)cc2)n1	100% (inactive)	103% (inactive)	102% (inactive)	103% (inactive)	106% (inactive)	76.7% (inactive)	98.5% (inactive)	93.6% (inactive)	97.7% (inactive)	108% (inactive)
c1ccc2[nH]c(Cc3nc4ccccc4[nH]3)nc2c1	107% (inactive)	112% (inactive)	93.1% (inactive)	99.2% (inactive)	111% (inactive)	85% (inactive)	103% (inactive)	103% (inactive)	117% (inactive)	105% (inactive)
NS(=O)(=O)c1cc(=O)[nH]c(=O)[nH]1	114% (inactive)	109% (inactive)	93.7% (inactive)	107% (inactive)	111% (inactive)	172% (inactive)	74.5% (inactive)	115% (inactive)	105% (inactive)	117% (inactive)
CCOc1ccccc1NC(=O)CCl	71.4% (inactive)	86.3% (inactive)	107% (inactive)	99.8% (inactive)	97.3% (inactive)	103% (inactive)	56.1% (inactive)	100% (inactive)	108% (inactive)	104% (inactive)
NC(=S)c1c(N)n(C2OC(CO)C(O)C2O)c2ncnc(N)c12 (stereo not given)	-0.783% (active)	14% (inactive)	-25.8% (active)	3.76% (active)	-0.26% (active)	-21.5% (active)	-53.5% (active)	5.46% (active)	-0.846% (active)	-50.9% (active)
N#Cc1ccc(OC(=O)Nc2c(Cl)cc(Cl)cc2Cl)cc1	109% (inactive)	107% (inactive)	100% (inactive)	103% (inactive)	139% (inactive)	98.9% (inactive)	89.8% (inactive)	96.3% (inactive)	100% (inactive)	128% (inactive)
O=C(CCl)Nc1ccccc1SCc1cc(Cl)cc2c1OCOC2	82.7% (inactive)	82.8% (inactive)	89.7% (inactive)	100% (inactive)	105% (inactive)	-6.11% (active)	-74.8% (active)	96.5% (inactive)	99.6% (inactive)	95.7% (inactive)
NNC(=O)CCCCl	97.7% (inactive)	98.7% (inactive)	107% (inactive)	107% (inactive)	111% (inactive)	137% (inactive)	104% (inactive)	100% (inactive)	108% (inactive)	118% (inactive)
CC(C)=CCC[C@@H](C)[C@H]1CC[C@@]2(C)C3=C(CC[C@]12C)[C@@]1(C)CC[C@H](O)C(C)(C)[C@@H]1CC3	113% (inactive)	104% (inactive)	122% (inactive)	107% (inactive)	107% (inactive)	97.8% (inactive)	95% (inactive)	97.7% (inactive)	101% (inactive)	110% (inactive)

Compound	growth (NCI-H23 lung)	growth (NCI-H226 lung)	growth (NCI-H322M lung)	growth (HOP-62 NSCLC)	growth (NCI-H460 lung)	growth (HOP-92 NSCLC)	growth (NCI-H522 lung)	growth (A549/ATCC NSCLC)	growth (786-0 renal)	growth (COLO 205 colon)
CN1CCCN(C(c2ccccc2)c2ccc(Br)cc2)CC1 (stereo not given)	87.1% (inactive)	78.2% (inactive)	39.7% (inactive)	76.8% (inactive)	82.5% (inactive)	25.8% (inactive)	90.8% (inactive)	87.7% (inactive)	79.1% (inactive)	81.5% (inactive)
NC(=O)N1CCOCC1	106% (inactive)	100% (inactive)	106% (inactive)	95.4% (inactive)	108% (inactive)	72.9% (inactive)	94.2% (inactive)	106% (inactive)	108% (inactive)	113% (inactive)
CC(=O)N=c1ccc2nc3c(cc(N)c4ccccc43)oc-2c1	-27.8% (active)	80.4% (inactive)	3.7% (active)	1.21% (active)	-41.2% (active)	-56.9% (active)	-78.1% (active)	11.2% (inactive)	-43.8% (active)	-84.6% (active)
Cc1nc(O)cc(=O)[nH]1	108% (inactive)	111% (inactive)	99.3% (inactive)	112% (inactive)	104% (inactive)	76.3% (inactive)	103% (inactive)	109% (inactive)	114% (inactive)	115% (inactive)
N#C/C(=C\NC(=S)N=Nc1c(O)[nH]c2ccccc12)c1nc2ccccc2s1	94.7% (inactive)	77.6% (inactive)	101% (inactive)	95.4% (inactive)	97.4% (inactive)	83.8% (inactive)	82.9% (inactive)	90.3% (inactive)	94.8% (inactive)	106% (inactive)
CCN(CC)CCN1CNC(=S)NC1	99.2% (inactive)	-70.2% (active)	108% (inactive)	98.8% (inactive)	114% (inactive)	96.5% (inactive)	94.6% (inactive)	106% (inactive)	101% (inactive)	106% (inactive)
O=C(O)CCCCCNC(=O)OCc1ccccc1	102% (inactive)	105% (inactive)	95.1% (inactive)	101% (inactive)	101% (inactive)	92.3% (inactive)	107% (inactive)	100% (inactive)	102% (inactive)	99% (inactive)
Cc1cc(Cl)cc(Cc2cc(Cl)cc(C)c2O)c1O	0.327% (active)	92.3% (inactive)	18.1% (inactive)	56.8% (inactive)	6.76% (active)	-33% (active)	-7.46% (active)	29% (inactive)	14.9% (inactive)	101% (inactive)
Cc1ccc2nc(N)nnc2c1	94.6% (inactive)	103% (inactive)	112% (inactive)	105% (inactive)	112% (inactive)	71.9% (inactive)	99% (inactive)	109% (inactive)	98.4% (inactive)	141% (inactive)
CCCCc1ccc2nc(NC(=O)OC)[nH]c2c1	14.1% (inactive)	63.4% (inactive)	50.2% (inactive)	24.2% (inactive)	2.11% (active)	60.7% (inactive)	-9.52% (active)	18.4% (inactive)	16.5% (inactive)	-45.8% (active)
OC(CCN1CCCCC1)(c1ccccc1)c1ccccc1	98.6% (inactive)	104% (inactive)	97.6% (inactive)	110% (inactive)	116% (inactive)	85.6% (inactive)	98.4% (inactive)	104% (inactive)	98.1% (inactive)	103% (inactive)
NC(=O)NCCO	98.9% (inactive)	95% (inactive)	109% (inactive)	102% (inactive)	104% (inactive)	111% (inactive)	95.2% (inactive)	93% (inactive)	107% (inactive)	116% (inactive)
OCCNc1ccccc1	95.6% (inactive)	97.7% (inactive)	104% (inactive)	105% (inactive)	106% (inactive)	92.7% (inactive)	99.5% (inactive)	103% (inactive)	99.9% (inactive)	107% (inactive)
CSCCC(NC(=O)C(Cl)Cl)C(=O)O (stereo not given)	99% (inactive)	88.5% (inactive)	99.6% (inactive)	77.9% (inactive)	114% (inactive)	85.2% (inactive)	86.8% (inactive)	80.5% (inactive)	101% (inactive)	99.7% (inactive)
Cc1ccc2[nH]c3ccccc3c2c1	96.9% (inactive)	103% (inactive)	99.6% (inactive)	113% (inactive)	99.7% (inactive)	100% (inactive)	101% (inactive)	102% (inactive)	93.9% (inactive)	109% (inactive)
